# Measurements published in PubChem BioAssay (NCI).
# The panel holds about 83,000 compounds, 20% with a hit somewhere; the sample as a whole holds those more often.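 Note: values are percent growth. 100 is the growth of untreated cells, values between 100 and 0 indicate rising inhibition; between -100 and 0 indicates cell death.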 A number with no mark means an inactive call. The source made the active and inactive calls. How the source made its calls: active means growth percent below 10; inactive means the rest.
# System: CCRF-CEM leukemia
# Assay: NCI-60 one-dose screen, 48 h (100 = growth as untreated, 0 = no growth, -100 = all killed)
# Conditions: 10 µM unless noted
row,Compound,growth
1,CS(=O)(=O)Nc1cccc(C(=O)NCc2ccc(N3CCOCC3)cc2)c1,99.8%
2,COc1ccc(S(=O)(=O)ON=C2C=C(C)C(=O)C(C)=C2)cc1,26.9%
3,CCOC(=O)c1c(Cl)c2c(n1Cc1cc(OC)cc(OC)c1)-c1oncc1CCC2,7.48% (active)
4,NC(=S)N/N=C1\c2ccccc2-c2c(F)c(F)c(F)c(F)c21,-28.1% (active)
5,N#Cc1c(O)c2c(c(O)c1C#N)C(=O)c1ccccc1C2=O,24.4%
6,Nc1nc2c(s1)CCc1c-2c(Br)n(Cc2ccccc2)c1Br,2.66% (active)
7,CCCCCn1c(=N)n(CC(O)COc2cccc(C)c2)c2ccccc21 (stereo not given),8.45% (active)
8,COc1ccc(-c2nn(-c3ccc(NC(=O)c4ccc(Cl)c(Cl)c4)cc3)cc2-c2ccncc2)cc1Cl,37.4%
9,COc1cccc(OC)c1OC(=O)c1ccccc1,92.7%
10,Cc1nc2ccc(Cl)cc2n1C,94.6%
11,C=C1CC[C@@H]2[C@@](C)(CCC[C@]2(C)C(=O)O)[C@@H]1CC[C@H](CO)CCO,102%
12,O=C(NCc1cccnc1)c1ccc([N+](=O)[O-])o1,54.4%
13,COc1ccc(NS(=O)(=O)c2ccc(-c3cnc(C4CC4)o3)cc2)cc1,76.2%
14,O=C(Nc1ccccc1)Oc1cccc2cccnc12,7.23% (active)
15,CCC12CCC3c4ccc(O)cc4CCC3C1CC(O)C2O (stereo not given),85.4%
16,Cc1ccc(S(=O)(=O)N2CCc3ccc(O)c4c3C2Cc2ccc3c(c2-4)OCO3)cc1 (stereo not given),-11.9% (active)
17,COC(=O)c1c2c(c(C)[n+]([O-])c1C)C(=O)C=C(NCc1cccc(OC)c1)C2=O,-17.1% (active)
18,O=C(c1cnn2c1NC(c1ccc(F)cc1)C2)N1CCCCC1 (stereo not given),105%
19,O=C1NC(=O)C2(CCCC2C(=O)O)N1 (stereo not given),91.8%
20,CON=C1C[C@]2(C[C@@H]3C[C@@H](C/C=C(\C)C[C@@H](C)/C=C/C=C4\CO[C@@H]5[C@H](O)C(C)=C[C@@H](C(=O)O3)[C@]45O)O2)O[C@H](/C(C)=C/C(C)C)[C@H]1C,38.2%
21,CCOC(=O)c1[nH]c2cc(Cl)ccc2c1[C@@H](C(=O)NC(C)(C)C)N(CC)C(=O)CCCCC#Cc1cccc2c1CN(C1CCC(=O)NC1=O)C2=O (stereo not given in full),13.7%
22,O=C1/C(=C/c2ccccc2F)CNC/C1=C\c1ccccc1F,-36.3% (active)
23,COc1cc(C2C3=C(COC3=O)N(CCO)c3cc4c(cc32)OCO4)cc(OC)c1O (stereo not given),28.6%
24,CCCCCCCC/C=C\CCCCCCCCOc1cccc(CC(=O)NCC[N+]2(C)CCOCC2)c1,61.6%
25,COc1ccccc1CNCCCCCCCCCCCCN1C(=O)c2ccc3c4c(ccc(c24)C1=O)C(=O)N(CCCCCCCCCCCCNCc1ccccc1OC)C3=O,50.4%
26,CC(C)NCC(O)COc1ccc(CCOCC2CC2)cc1 (stereo not given),93.8%
27,Clc1ccc(C2=NN(c3ccccc3)[C@H](c3cn(-c4ccccc4)nc3-c3ccccc3)C2)cc1,116%

# System: MOLT-4 leukemia
# Assay: as above
# Conditions: 10 µM unless noted
row,Compound,growth
1,CC(C)OC1=C(Cl)C(=O)c2ccccc2C1=O,39.8%
2,CS(=O)(=O)Nc1cccc(C(=O)NCc2ccc(N3CCOCC3)cc2)c1,93.2%
3,COc1ccc(S(=O)(=O)ON=C2C=C(C)C(=O)C(C)=C2)cc1,42%
4,CCOC(=O)c1c(Cl)c2c(n1Cc1cc(OC)cc(OC)c1)-c1oncc1CCC2,30%
5,NC(=S)N/N=C1\c2ccccc2-c2c(F)c(F)c(F)c(F)c21,-18% (active)
6,COCCOC1=C(Cl)C(=O)c2ccccc2C1=O,21.7%
7,O=C1C(OCCOc2ccccc2)=C(OCCOc2ccccc2)C(=O)c2ccccc21,82.9%
8,N#Cc1c(O)c2c(c(O)c1C#N)C(=O)c1ccccc1C2=O,8.65% (active)
9,COc1cc(/C=C/C(=O)CC(=O)/C=C/c2cc(Br)c(OC)c(OC)c2)cc(Br)c1OC,71.5%
10,CCN1CCN(c2ccc(Nc3ncc4ccc5ncn(C(C)C)c5c4n3)nc2)CC1,2.48% (active)
11,Nc1nc2c(s1)CCc1c-2c(Br)n(Cc2ccccc2)c1Br,11%
12,O=c1onc(-c2ccccc2)c2ccccc12,98.9%
13,CCCCCn1c(=N)n(CC(O)COc2cccc(C)c2)c2ccccc21 (stereo not given),1.95% (active)
14,COc1ccc(-c2nn(-c3ccc(NC(=O)c4ccc(Cl)c(Cl)c4)cc3)cc2-c2ccncc2)cc1Cl,13.8%
15,CCC(C)Oc1cc(/C=N/NC(=O)c2cnn3c2NC(c2ccccc2)C3)ccc1OC (stereo not given),24.9%
16,COc1cccc(OC)c1OC(=O)c1ccccc1,107%
17,C=C[C@H]1C[C@@H]2C[C@@H]3[C@H]4C/C=C\C(=O)NCCCC5NC(=O)C(=C(O)/C=C/[C@@H]4CC(=O)[C@H]3[C@@H]2[C@H]1C)C5=O (stereo not given in full),-68.9% (active)
18,Cc1nc2ccc(Cl)cc2n1C,97.7%
19,C=C1CC[C@@H]2[C@@](C)(CCC[C@]2(C)C(=O)O)[C@@H]1CC[C@H](CO)CCO,88.2%

row,Compound,growth
1,Fc1c[c-]c(-c2ccccn2)c(F)c1.Fc1c[c-]c(-c2ccccn2)c(F)c1.[Cl][Pt+].[Cl][Pt+].c1ccc([PH+](C[PH+](c2ccccc2)c2ccccc2)c2ccccc2)cc1,23.4%
2,O=C(NCc1cccnc1)c1ccc([N+](=O)[O-])o1,65.8%
3,COc1ccc(NS(=O)(=O)c2ccc(-c3cnc(C4CC4)o3)cc2)cc1,48.6%
4,NC1=NC(c2ccccc2OS(=O)(=O)c2ccc(Br)cc2)n2c(nc3ccccc32)N1 (stereo not given),79.3%
5,O=C(Nc1ccccc1)Oc1cccc2cccnc12,55.3%
6,CCC12CCC3c4ccc(O)cc4CCC3C1CC(O)C2O (stereo not given),69.4%
7,Cc1ccc(S(=O)(=O)N2CCc3ccc(O)c4c3C2Cc2ccc3c(c2-4)OCO3)cc1 (stereo not given),10.9%
8,COC(=O)c1c2c(c(C)[n+]([O-])c1C)C(=O)C=C(NCc1cccc(OC)c1)C2=O,-45.9% (active)
9,O=C(c1cnn2c1NC(c1ccc(F)cc1)C2)N1CCCCC1 (stereo not given),108%
10,O=C1NC(=O)C2(CCCC2C(=O)O)N1 (stereo not given),101%
11,CON=C1C[C@]2(C[C@@H]3C[C@@H](C/C=C(\C)C[C@@H](C)/C=C/C=C4\CO[C@@H]5[C@H](O)C(C)=C[C@@H](C(=O)O3)[C@]45O)O2)O[C@H](/C(C)=C/C(C)C)[C@H]1C,-20.4% (active)
12,COc1cc(/C=C/C(=O)C(=Cc2ccc(F)c(F)c2)C(=O)/C=C/c2ccc(O)c(OC)c2)ccc1O,12.2%
13,CCOC(=O)c1[nH]c2cc(Cl)ccc2c1[C@@H](C(=O)NC(C)(C)C)N(CC)C(=O)CCCCC#Cc1cccc2c1CN(C1CCC(=O)NC1=O)C2=O (stereo not given in full),10.1%
14,O=C1/C(=C/c2ccccc2F)CNC/C1=C\c1ccccc1F,-32.5% (active)
15,COc1cc(C2C3=C(COC3=O)N(CCO)c3cc4c(cc32)OCO4)cc(OC)c1O (stereo not given),47.6%
16,CCCCCCCC/C=C\CCCCCCCCOc1cccc(CC(=O)NCC[N+]2(C)CCOCC2)c1,72.1%
17,COc1ccccc1CNCCCCCCCCCCCCN1C(=O)c2ccc3c4c(ccc(c24)C1=O)C(=O)N(CCCCCCCCCCCCNCc1ccccc1OC)C3=O,64.6%
18,CC(C)NCC(O)COc1ccc(CCOCC2CC2)cc1 (stereo not given),88.3%
19,Clc1ccc(C2=NN(c3ccccc3)[C@H](c3cn(-c4ccccc4)nc3-c3ccccc3)C2)cc1,93.6%
